In all, about 67,000 compounds went through this assay and about 300 (0.45%) showed an effect of 50% or more. The entries come from a sample that favours strong results as a whole.

Polyketide synthase Pks13 (Mycobacterium tuberculosis (strain ATCC 25618 / H37Rv)), sequence (I6X8D2 whole entry): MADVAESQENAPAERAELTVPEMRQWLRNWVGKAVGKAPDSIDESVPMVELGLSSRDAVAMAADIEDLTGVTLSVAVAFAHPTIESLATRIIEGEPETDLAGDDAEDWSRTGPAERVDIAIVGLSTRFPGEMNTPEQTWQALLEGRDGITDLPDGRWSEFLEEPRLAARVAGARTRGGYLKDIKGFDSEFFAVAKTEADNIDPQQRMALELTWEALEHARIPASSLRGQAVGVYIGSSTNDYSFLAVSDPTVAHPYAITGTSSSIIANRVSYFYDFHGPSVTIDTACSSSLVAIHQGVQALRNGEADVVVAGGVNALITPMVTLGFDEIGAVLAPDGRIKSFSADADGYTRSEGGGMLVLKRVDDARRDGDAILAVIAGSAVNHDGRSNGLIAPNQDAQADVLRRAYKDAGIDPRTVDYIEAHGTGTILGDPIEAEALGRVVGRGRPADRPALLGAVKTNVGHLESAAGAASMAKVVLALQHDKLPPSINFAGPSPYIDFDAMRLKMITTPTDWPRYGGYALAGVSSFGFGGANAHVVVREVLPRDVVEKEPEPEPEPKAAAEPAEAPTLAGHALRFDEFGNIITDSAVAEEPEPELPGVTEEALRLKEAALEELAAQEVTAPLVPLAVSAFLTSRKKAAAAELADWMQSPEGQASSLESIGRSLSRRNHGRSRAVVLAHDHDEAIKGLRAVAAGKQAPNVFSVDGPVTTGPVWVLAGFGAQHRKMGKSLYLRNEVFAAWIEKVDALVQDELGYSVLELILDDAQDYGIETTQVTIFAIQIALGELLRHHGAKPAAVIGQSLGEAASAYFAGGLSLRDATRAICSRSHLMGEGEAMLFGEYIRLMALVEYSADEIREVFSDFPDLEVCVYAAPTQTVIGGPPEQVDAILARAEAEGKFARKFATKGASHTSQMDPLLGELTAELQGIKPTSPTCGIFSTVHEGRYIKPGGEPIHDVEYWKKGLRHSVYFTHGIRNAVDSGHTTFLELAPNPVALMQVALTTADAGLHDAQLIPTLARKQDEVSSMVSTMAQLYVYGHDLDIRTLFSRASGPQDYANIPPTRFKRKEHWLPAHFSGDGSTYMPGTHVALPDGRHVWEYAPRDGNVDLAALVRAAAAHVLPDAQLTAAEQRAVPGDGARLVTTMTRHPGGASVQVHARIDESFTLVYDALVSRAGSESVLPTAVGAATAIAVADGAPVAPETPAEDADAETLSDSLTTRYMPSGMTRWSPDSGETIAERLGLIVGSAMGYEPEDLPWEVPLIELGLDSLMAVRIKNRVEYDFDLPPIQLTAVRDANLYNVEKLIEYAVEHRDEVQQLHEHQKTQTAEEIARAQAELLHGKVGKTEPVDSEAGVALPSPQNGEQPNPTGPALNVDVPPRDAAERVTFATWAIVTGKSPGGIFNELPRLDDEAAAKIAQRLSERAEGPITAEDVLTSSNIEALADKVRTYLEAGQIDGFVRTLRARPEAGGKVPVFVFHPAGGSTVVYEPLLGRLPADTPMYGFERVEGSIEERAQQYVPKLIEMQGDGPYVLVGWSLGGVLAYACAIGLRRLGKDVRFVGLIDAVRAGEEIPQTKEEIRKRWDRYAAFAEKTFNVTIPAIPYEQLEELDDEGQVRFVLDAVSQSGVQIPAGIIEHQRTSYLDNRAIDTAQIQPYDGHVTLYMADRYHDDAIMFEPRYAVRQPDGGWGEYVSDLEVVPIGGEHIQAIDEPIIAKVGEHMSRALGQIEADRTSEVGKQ

This experiment addresses Polyketide synthase Pks13 (Mycobacterium tuberculosis (strain ATCC 25618 / H37Rv)) (UniProt I6X8D2). Briefly: Mycobacterium tuberculosis Polyketide synthase 13 Thioesterase (PKS13). Type of experiment: functional. Further details: scale not given: in the data most compounds retested in dose-response had high values. As to conditions: 30 µM.
In the case of `COc1cc(N2C[C@@H]3CC[C@H](C2)N(CC2CCC2)C3=O)ncn1`, the Percent Effect came to -4.75%. As for `Cc1cccc(C)c1Oc1ncccc1CNC(=O)C1(C)CCCNC1` (centres undefined), the Percent Effect is -21.7%. Then `CCN(Cc1nc2c(cnn2C)c(=O)[nH]1)c1ccc(F)cc1`, with -7.87%. For `CCC(CNC(=O)COC)Oc1cccc(F)c1` (centres undefined), the Percent Effect was found to be 60.4%.

For the compound `Cc1cnn(CC(C)NCC(=O)NCCOc2ccccc2)c1` (centres undefined), the Percent Effect amounted to 95.2%. Then `CC(C)c1noc(CC[C@@H]2CCCN3CCCC[C@H]23)n1`, with -17.9%; and `CC(C)N1CCCC(C(=O)N2CCN(c3nsc4ccccc34)CC2)C1` (centres undefined), with -2.9%; and `COc1cc(/C=C/c2ncc(C(=O)O)s2)cc(Cl)c1O`, with 64.9%.

On to `Cc1nnc(C[C@@H]2COC[C@H]3CN(C(=O)c4ccco4)C[C@@H]23)o1`, for which the Percent Effect is -27.6%.

Consider `CC(NC(=O)Nc1cccnc1N1CCCC1)c1ccncc1` (centres undefined), for which the Percent Effect was 0.204%.

For the compound `O=c1[nH]c(N2CCCCC2)nc2nccc(-c3ccc4c(c3)OCO4)c12`, the Percent Effect was -6.64%. In the case of `Cn1cc(CN2C[C@@H]3OCCN(CC4CCCC4)[C@@H]3C2)cn1` it was -22.6%; in that of `CC(C)CN1C[C@@H]2C(=O)N(C)C3(CCN(C(=O)C(C)C)CC3)[C@@H]2C1`, -25.7%. `O=C(c1cscn1)N1C[C@@H](Oc2cccnc2)[C@H]2OCCC[C@H]21`: the Percent Effect is 29.5%. Then `Cn1ccc(C(=O)NCc2ccc(CN3CCCCC3)cc2)cc1=O`, with 4.22%. In the case of `CNC(=O)[C@@]12CCCN(c3ncccn3)[C@@H]1CN(c1ncc(C)cn1)C2` it was -27.3%. In the case of `CC(=O)N1CCC(NC(=O)c2cc(Cl)ccc2O)CC1` it was 95.8%; in that of `CC(C)CCC(=O)NC(C)c1nnc2n1CCCCC2` (centres undefined), -2.75%. As to `Cc1ncc2c(n1)CCN(CCCc1nc3ccccc3o1)C2`, the Percent Effect is 0.614%. Then `O=C(COCc1ccccc1Cl)N1CCN(c2cnccn2)CC1`, with 25.8%. In the case of `CC(C)(C)OC(=O)N1CCCCC1C(=O)NCc1cc[nH]n1` (centres undefined), the Percent Effect is -18.2%. Then `COc1cc(/C=C/c2ncc(C(=O)O)s2)cc(Cl)c1OC`, with 16.6%; and `CN(C)C(=O)[C@H]1C[C@@H]2CCN(C3CCOCC3)C[C@H]2O1`, with -11.1%; and `O=C([C@@H]1C[C@@H]2CCN(Cc3ccccn3)C[C@H]2O1)N1CCCO1`, with -7.04%. Then `CC1=N[C@@]2(CC[C@@H]3CN(CC(=O)N(C)C)C[C@@H]32)C(=O)N1CC(C)C`, with -5.03%; and `CCN1CC[C@@]2(C(=O)N3CCOCC3)CCN(C(=O)NC)CC[C@@H]12`, with -31.8%; and `NC(=O)CCC(=O)N1CCc2[nH]nc(-c3ccc4c(c3)OCO4)c2C1`, with -10.3%.

As to `CCc1cc(C(=O)N2CCC(c3cc4ncccc4cn3)CC2)on1`, the Percent Effect is 16.1%. With `Cc1cnc(N2C[C@@H]3[C@@H](C2)OCC(=O)N3CCN(C)C)nc1`, the Percent Effect is 3.47%.

For `CNC[C@H]1CC[C@H](c2cc(CN(C)C(=O)c3cnccn3)n(C)n2)CC1`, the Percent Effect was -6.04%. Then `Cc1oc(-c2nc(C#N)c(NC3CC3)o2)cc1S(=O)(=O)N1CCCC1`, with -2.87%. In the case of `CN1CCCC[C@@H]2[C@H]1[C@@H](c1ccccc1)CCN2C(=O)c1cccnc1` it was 9.14%; in that of `Cc1nc(CN(C)C(=O)NC(C)c2ccc3c(c2)OCCO3)cs1` (centres undefined), 58%. Then `CCS(=O)(=O)N1CCc2cc(C(=O)NC)c(NCC3CC3)nc2CC1`, with 23.6%.

For the compound `Cc1noc(C)c1CN1CC[C@H]2[C@H]1CCN2CC1CCOCC1`, the Percent Effect worked out at 10.3%. In the case of `O=C(c1cnccn1)N1CCN2C[C@H](OCc3ccccn3)C[C@H]2C1` it was -10.5%. In the case of `CN1CCC(NC(=O)c2cc(Cl)cc(Br)c2O)C1=O` (centres undefined) it was 11.2%; in that of `O=C(C1CC1)N1C[C@H]2CCCN(S(=O)(=O)c3cccc(F)c3)[C@H]2C1`, -2.59%. Consider `CCN1CC(C(=O)N2CCN(c3nsc4ccccc34)CC2)CCC1=O` (centres undefined), for which the Percent Effect was found to be 105%.

For `Cc1ccc(N2CCC(C(O)Cc3ccccc3)CC2)nn1` (centres undefined), the Percent Effect amounted to -23.2%. Turning to `Cc1nc2cc(C3CCN(C(=O)c4ccccn4)CC3)nn2c(O)c1C`, the Percent Effect is -23.4%. `Cc1cnn(CC(C)NCC(=O)NCCc2cccs2)c1` (centres undefined): the Percent Effect was -15.2%. In the case of `c1ccc(CN2CCO[C@H]3[C@H](OCCN4CCCC4)CC[C@@H]32)nc1` it was -5.53%; in that of `Cc1ccc(Cl)cc1C(=O)N1CCC2(CC1)c1ccccc1[C@@H](N)[C@@H]2O`, -27.1%; in that of `O=c1ccc2c(n1CC1CCOCC1)CCN(Cc1ccoc1)CC2`, 52.6%. Then `COCCNc1nc2c(c(NCc3ccncc3)n1)CCNCC2`, with -8.09%.

`Cc1cnc(N2CC[C@H]3[C@@H]2CCC(=O)N3c2ccccc2)nc1`: the Percent Effect was -48.4%.

With `COC(=O)CNC(=O)c1sc(-c2ccc(Cl)s2)nc1C`, the Percent Effect is 51.9%. For the compound `CS(=O)(=O)NC[C@H]1OC[C@@H]2CN(Cc3cccnc3)CC[C@@H]21`, the Percent Effect came to 7.73%.
